{"source": "PubChem BioAssay AID651800", "about": "(The Scripps Research Institute Molecular Screening Center, 2012)", "note": "The whole screen tested about 360,000 compounds, of which about 1,300 (0.36%) were called active. The sample as a whole holds a higher share of actives than the screen did. A number with no mark means an inactive call. No stated cut-off is given here; in the data, active means inhibition above about 19%; inactive means the rest."}
{"test_system": "T-cell receptor (TCR)", "test": "small molecules blocking TCR binding to CD3 – biochemical, fluorescence, TAMRA-labeled TCR probe, primary screen (AID 651800);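 further: recombinant mutant TCR 2C K166C tagged with TAMRA read by polarization; 0% = receptor in buffer alone and 100% = receptor with positive control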", "details": "at 9.4 µM, stronger effect = higher value"}
{"smiles": "COc1ccccc1N(CC(=O)N1CCCCC1)S(=O)(=O)c1ccccc1", "inhibition": "3.6%"}
{"smiles": "N#Cc1ccc(-c2nc3cc(C#N)c(C#N)cc3nc2-c2ccccc2)cc1C#N", "inhibition": "10.9%"}
{"smiles": "COc1ccc(/C=C/c2c(-c3cccc(C)c3)oc3ccc(-c4ccc5c(c4)OCO5)cc23)cc1", "inhibition": "-3.78%"}
{"smiles": "CC1CCN(c2ccc(S(=O)(=O)Nc3cc(C(=O)O)cc(C(=O)O)c3)cc2[N+](=O)[O-])CC1", "inhibition": "2.91%"}
{"smiles": "O=C(N/N=C/c1cc([N+](=O)[O-])ccc1O)/C(=C\\c1cccs1)NC(=O)c1ccccc1", "inhibition": "30.9% (active)"}
{"smiles": "COCCNC(=O)Nc1ccc2nc(-c3ccco3)c(-c3ccco3)nc2c1", "inhibition": "48% (active)"}
{"smiles": "COc1ccc(C(=O)NC(=S)NNC(=O)CCc2ccccc2)cc1", "inhibition": "101% (active)"}
{"smiles": "CCCCCCCCN1C(=O)[C@@H](CC(=O)NCc2ccccc2)C[C@@]2(C(=O)OC)C1=C[C@H](C(C)(C)C)O[C@@H]2C", "inhibition": "-4.58%"}
{"smiles": "COc1ccc(CNS(=O)(=O)c2cc(Br)ccc2Br)cc1", "inhibition": "1.49%"}
{"smiles": "CC(=O)N(C)c1ccc(NC(=O)Nc2cccc3ccccc23)cc1", "inhibition": "-3.94%"}
{"smiles": "CC(C)CNc1cccc2c1S(=O)(=O)N[C@H](C)CO2", "inhibition": "0.56%"}
{"smiles": "COC(=O)[C@]12C[C@H](CC(=O)NCCc3ccccc3OC)C(=O)N(Cc3ccccc3)C1=C[C@H](C(C)C)O[C@@H]2C1CC1", "inhibition": "0.38%"}
{"smiles": "CCCCc1ccc(NC(=O)CN2C(=O)NC(Cc3ccccc3)C2=O)cc1", "note": "(centres undefined)", "inhibition": "-0.34%"}
{"smiles": "O=C(NNC(=O)c1cc(S(=O)(=O)N2CCCCC2)ccc1Cl)c1ccccc1O", "inhibition": "16.6%"}
{"smiles": "CCOC(=O)C1CSCCS(=O)(=O)N1Cc1ccc(Cl)cc1", "note": "(centres undefined)", "inhibition": "-6.78%"}
{"smiles": "CC(NC(=S)Nc1ccc(S(N)(=O)=O)cc1)c1ccc2c(c1)OCO2", "note": "(centres undefined)", "inhibition": "-3.8%"}
{"smiles": "CCOc1[nH]n(-c2ccc(Cl)cc2)c(=O)c1C=Nc1ccc(O)cc1", "inhibition": "28% (active)"}
{"smiles": "Cc1ccc(-c2nn(-c3ccccc3)cc2/C=C/C(=O)Nc2cccc(S(N)(=O)=O)c2)cc1", "inhibition": "83.6% (active)"}
{"smiles": "Nc1ncnc2c1ncn2[C@@H]1O[C@H](C(=O)N[C@@H](CCc2ccccc2)C(=O)N2CCCN(Cc3cccs3)CC2)[C@@H](O)[C@H]1O", "inhibition": "3.68%"}
{"smiles": "C=CC1=C(C(=O)O)N2C(=O)[C@@H](NC(=O)/C(=N\\OCC(=O)O)c3csc(N)n3)[C@H]2SC1", "inhibition": "4.98%"}
{"smiles": "COC(=O)C(C(=O)OC)c1ccccc1NS(=O)(=O)c1cccc2ccccc12", "inhibition": "6.59%"}
{"smiles": "COC(=O)C1=C(C)N(Cc2ccccc2C(F)(F)F)C(=NCc2ccc(C(F)(F)F)cc2)NC1c1ccc(F)cc1", "note": "(centres undefined)", "inhibition": "10.2%"}
{"smiles": "CCCCCCCCN1C(=O)[C@@H](CC(=O)N2CCN(C(=O)OCC)CC2)C[C@@]2(C(=O)OC)C1=C[C@H](C1CCCC1)O[C@@H]2C", "inhibition": "6.64%"}
{"smiles": "C[C@H]1CN([C@@H](C)CO)C(=O)CCCn2nncc2CO[C@@H]1CN(C)C(=O)Nc1ccc(N2CCN(C)CC2)cc1", "inhibition": "3.36%"}
